Screening data deposited in PubChem BioAssay by National Center for Advancing Translational Sciences (NCATS).
HT1080-NT tox = qHTS for induction of synthetic lethality in tumor cells producing 2HG: qHTS for the HT-1080-NT fibrosarcoma cell line | 1.6% of 360,000 active | Potency, µM (top dose mostly 46.1 µM), inactives show at the top dose activity, negative = less viability, actives largely listed as cytotoxic | HT-1080-NT fibrosarcoma viability, CellTiter-Glo ATP luminescence, 48 h;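 further: NT is the 2HG producing partner of a matched IDH1 knockdown line; 0% = DMSO-treated cells and -100% = media-only wells without cells; nearly all actives have a fitted effect of over 55% in size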
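Fibrosarcoma NT cells, 750 per well in 5% FBS RPMI, were exposed to compound for 48 hours. Viability: CellTiter-Glo luminescence.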
HT1080 IDH1KD tx = qHTS for induction of synthetic lethality in tumor cells producing 2HG: qHTS for the HT-1080-IDH1KD cell line; HT-1080 IDH1 knockdown viability, ATP luminescence, 48 h; AID 686971, 2013; Potency, µM (series often up to 46.1 µM), for inactives: at the top dose activity, negative = toxicity, actives largely listed as cytotoxic; 2% of 360,000 active;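 further: 0% = DMSO wells and -100% = cell-free medium wells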
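HT-1080-IDH1KD cells (IDH1 knocked down), 750/well in RPMI with 5% FBS, treated with compound 48 h at 37 degrees C. Viability by CellTiter-Glo luminescence, normalised to DMSO and no-cell wells; concentration-response curves classed.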
DT40 TDP1 CPT = qHTS for Inhibitors of human tyrosyl-DNA phosphodiesterase 1 (TDP1): qHTS in cells in presence of CPT; Potency, µM (highest dose often 46.2 µM), for inactives: at the highest dose activity change, negative = growth inhibition, usual class: inhibitors; chicken DT40 Tdp1-/-;hTDP1 cells + 20 nM CPT, ATP luminescence, 48 h; 12% of 420,000 active; further: on the % scale 0 is the no-effect control and ±100 the full control effect; nearly all actives have a fitted effect of over 55% in size
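Chicken DT40 Tdp1-/- cells stably complemented with human TDP1 were seeded at 400 cells/well in medium containing 20 nM camptothecin, exposed to pin-transferred compounds, and grown at 37 °C for at least 48 hr. Viability was read as ATP luminescence.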
TGFb SMAD3 inh = qHTS for Inhibitors of TGF-b; 1.2% of 410,000 active; Potency, µM (top dose mostly 46.1 µM), for the others: at the top dose activity, negative = inhibition, most hits filed as inhibitors; AID 588855, 2011; HepG2 CAGA-GFP TGF-b/SMAD3 reporter, GFP fluorescence, 18 h; TGF-beta stimulated, 500 pg/mL final; further: on the % scale 0 is the no-effect control and ±100 the full control effect; nearly all actives have a fitted effect of over 65% in size
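First, reporter cells (HEPG2 CAGA-GFP) rested 2 h at 37 degrees C. Next, compounds were pinned in and TGF-beta added to 500 pg/mL final. After 18 h, GFP was imaged per cell and summed per well.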
HepG2 tox = qHTS for Inhibitors of TGF-b: Cytotox Counterscreen | 0.76% of 410,000 active | Potency, µM (top dose mostly 46.1 µM), inactives show at the top dose activity change, negative = cytotoxicity, actives largely listed as cytotoxic | AID 588856, 2011 | HepG2 CAGA-GFP viability, ATP luminescence, 18 h
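HepG2 CAGA-GFP cells (1000/well, DMEM with 1% FBS) received compound, then TGF-beta at 500 pg/mL final, and were incubated 18 hours at 37 degrees C. Viability was read by CellTiter-Glo luminescence. Media-only wells were set as complete cell-killing and DMSO as no toxicity.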
TDP1 cell noCPT = qHTS for Inhibitors of human tyrosyl-DNA phosphodiesterase 1 (TDP1): qHTS in cells in absence of CPT; AID 686978, 2013; Potency, µM (titrated, usually from 46.2 µM), inactives show top-dose activity change, negative = growth inhibition, actives largely listed as inhibitors; DT40 Tdp1-/- hTDP1 cells, no CPT, ATP luminescence, 48 h; 15% of 420,000 active; further: on the % scale 0 is the no-effect control and ±100 the full control effect; nearly all actives have a fitted effect of over 55% in size
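Camptothecin absent (DMSO only). Human TDP1-complemented DT40 knockout cells, 400 cells/well, 37 °C for minimum 48 hr; ATP measured via CellTiter-Glo, 30 min dark incubation, luminescence.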
Starred values were filed as active, the others as inactive; ? = inconclusive; nt = not tested or not shown. Only some compounds are listed: those with a hit (about 17% of all), similar ones and a draw of the others. The call rests on the fitted dose curve; in most records, active means well fitted curve in the direction sought with a large enough effect; inconclusive means small, poorly fitted or top-dose-only effect, or another doubt; inactive means no such curve, though single readings can be large; an effect the other way counts as inactive or inconclusive. Potency means the concentration at half of the fitted maximal effect.

SMILES | HT1080-NT tox | HT1080 IDH1KD tx | DT40 TDP1 CPT | TGFb SMAD3 inh | HepG2 tox | TDP1 cell noCPT
OCC1(Cc2ccccc2Cl)CCN(C/C=C/c2ccccc2)CC1 | -10.1% | -15.7% | ? | ? | -71.5% | 18.4µM*
COc1ccc(S(=O)(=O)N2CCN(CC(=O)N3CCc4ccccc4C3)CC2)cc1OC | 0.2% | 0.0% | -28.9% | ? | -15.5% | ?
CC(C)(C)OC(=O)[C@H](Cc1ccccc1)NC(=O)c1[nH]cnc1C(=O)N[C@@H](Cc1ccccc1)C(=O)OCc1ccccc1 | -16.5% | -17.4% | 16.4µM* | ? | -4.9% | 23.1µM*
CC(C)Cn1c(N)c(C(=O)CSc2ccccc2)c(=O)n(C)c1=O | -2.0% | -10.9% | 16.4µM* | -1.5% | -0.3% | 8.2µM*
Cc1cccc(C(=O)N(CC(=O)Nc2sc(C)c(C)c2C(N)=O)C2CCCC2)c1 | -21.0% | -16.1% | ? | -2.1% | -13.5% | ?
N#Cc1cccc(-c2nc(Nc3ccncc3)c3ccccc3n2)c1 | nt | nt | 2.59µM* | nt | nt | 2.91µM*
O=[N+]([O-])c1cc2c(c(CSc3nnnn3-c3ccc(O)cc3)c1)OCOC2 | -13.4% | -18.8% | 20.6µM* | -0.6% | -6.7% | 23.1µM*
COc1ccc(N=C2S/C(=C\c3cc(C)n(C)c3C)C(=O)N2C)cc1 | -24.5% | -24.0% | ? | ? | -20.6% | 6.51µM*
Cc1ccc(-n2nc3c(N4CCC(C(=O)NCCc5ccco5)CC4)nnc(C)c3c2C)cc1 | ? | ? | 20.6µM* | ? | -16.2% | ?
Cc1ccc(S(=O)(=O)N2CCCC2CNC(=O)C(=O)NCc2ccccn2)cc1 (centres undefined) | -1.2% | 1.7% | 5.7% | 10.2% | 4.5% | -5.9%
CCN(C(=O)c1nn(-c2ccc(OC)cc2)c(=O)c2c1c1ccccc1n2C)c1ccc(OC)cc1 | 1.9% | 11.3% | -1.7% | -0.9% | -22.5% | -24.7%
CC(=O)N1CCN(c2ccccc2NC(=O)c2cccc3c(Cl)cccc23)CC1 | -19.5% | -12.4% | 14.6µM* | -7.9% | -33.3% | ?
CCCN(Cc1cccs1)C(=O)Nc1ccc(Br)c(C)c1 | nt | nt | ? | 11.2µM* | -28.4% | ?
CC(=O)Nc1ccc(S(=O)(=O)NCCSCc2ccccc2Cl)cc1 | -4.6% | ? | 9.2µM* | ? | -18.2% | 18.4µM*
Fc1ccc(-c2[nH]ncc2CN2CCN(c3ccc(F)cc3)CC2)cc1 | -8.1% | ? | -25.9% | -13.9% | -45.4% | ?
COC(CC(=O)NNC(=S)Nc1ccc(Cl)cc1)OC | 3.4% | -0.5% | 18.4µM* | -12.2% | -11.4% | 18.4µM*
CCN(CC)C(=O)CSc1nc2cc3c(cc2c(=O)n1CCCC(=O)NCCc1ccc(OC)c(OC)c1)OCO3 | 6.7% | 2.1% | ? | -8.7% | -13.3% | 18.4µM*
